The source of these data is PubChem BioAssay (NCI).

Compounds without any hit were thinned out: in the full panel of roughly 83,000, 20% have a hit.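 96-well plates, one dose, 48 hours. Percent growth reported; active if below 10.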 Values without a mark were called inactive. Active and inactive are the calls of the source.

This assay concerns NCI-H226 lung. As to the kind of experiment: NCI-60 one-dose screen, 48 h (100 = growth as untreated, 0 = no growth, -100 = all killed). Conditions: 10 µM unless noted. The protocol:
Growth inhibition of the NCI-H226 human Non-Small Cell Lung tumor cell line is measured as a screen for anti-cancer activity. Cells are grown in 96 well plates and exposed to the test compound for 48 hours. Compounds are tested at a single concentration, which is 10^-5 M for most compounds. The reported endpoint is percent growth (GI% or GIPRCNT), where numbers from 0 - 100% represent growth inhibition, and numbers from -100% - 0 represent cell death. For example, a value of 40 represents 60% growth inhibition. A value of 0 means no net growth occurred over the course of the experiment. A value of -40 indicates 40% of cells at the beginning of the experiment died by the end of the experiment. A value of -100 means all cells are dead at the end of the experiment.
NCI-60 Human Tumor Cell Lines Screen was performed using the standard one-dose NCI protocol, which is described in more detail at https://dtp.cancer.gov/discovery_development/nci-60/default.htm.
Compounds with GIPRCNT values below 10 were considered active. Activity score was based on GIPRCNT using the following formula: […]
Score is 0 for GIPRCNT values of 100 or above, 50 for GIPRCNT values of 0, and 100 for GIPRCNT values of -100.
`N#Cc1c(-c2ccc(Cl)cc2)nc2c(c(-c3ccccc3)nn2-c2ccccc2)c1-c1ccc(O)cc1`: the growth was 65.9%.
Under `COc1cc(/C=C2\C(=O)Nc3ccc(Br)cc32)cc(OC)c1OC` stands 77.1%.
Under `COc1cc(/C=C/C(=O)/C=C/c2cc(OC)c3c(c2OC)OCO3)c(OC)c2c1OCO2` stands 73.9%.
Next, `O=C(CCN1C(=O)/C(=C/c2ccc(O)cc2)SC1=S)Nc1ccc(Cl)cc1`: 97.8%; `O=[N+]([O-])c1ccccc1NCSc1ccc(Cl)cc1`: 91%.
Turning to `CCCCn1c(=O)c(-c2cc(-c3ccc(Cl)cc3)nc(-c3ccc(Cl)cc3)c2)cc2cc(Cl)ccc21`, the growth is 104%.
In the case of `CCc1ccc2nc(NC(=O)Cc3csc(NC(=O)c4ccco4)n3)sc2c1`, the growth is 72.6%.
In the case of `COc1ccc2nc(NC(=O)c3cccnc3Nc3ccc(S(N)(=O)=O)cc3)sc2c1`, the growth was 95.5%.
For `NC[C@@H]1O[C@H](O[C@@H]2[C@@H](CO)OC(O[C@@H]3[C@@H](O)[C@H](N)C[C@H](N)[C@H]3OC3O[C@H](CN)[C@@H](O)[C@H](O)[C@H]3N)[C@@H]2O)[C@H](N)[C@@H](O)[C@@H]1O` (stereo not given in full), the growth is 109%.
With `COc1ccc(/C=C/c2c(C(=O)/C=C/c3ccc(C(F)(F)F)cc3)c(C)nc3ccccc23)cc1`, the growth was -38.3% (active).
In the case of `CC1=C(SCCC(=O)OC(C[Se]C2=C(C)C(=O)c3ccccc3C2=O)C(=O)NC(C)(C)C)C(=O)c2ccccc2C1=O` (stereo not given), the growth is -63.3% (active).
Regarding `COc1ccc2c(c1)c(-c1nn3cc(-c4cccs4)nc3s1)cn2C`, the growth is 78.9%.
As for `O=CN1N=C(c2ccc(Nc3ccnc4cc(Cl)ccc34)cc2)CC1c1ccccc1` (stereo not given), the growth is 65.3%.
As for `CCOC(=O)Nc1ccc(-c2nc(-c3cccc(OCCN4CCOCC4)c3)c(-c3ccnc(Br)c3)[nH]2)cc1`, the growth was 56.3%.
Regarding `NS(=O)(=O)c1ccc(N=Nc2ccc(-c3nn4cc(-c5ccccc5)nc4s3)cc2)cc1`, the growth was 99.9%.
On to `Cc1cc2[nH]c(=O)c3c4ncccc4cn3c2cc1C`, for which the growth was 51.8%.
As for `C[C@]12CC[C@@H]3c4cc(OC(F)F)c(OS(N)(=O)=O)cc4CC[C@H]3[C@@H]1CC[C@@H]2O`, the growth is 54.9%.
For the compound `COc1cccc(-c2nn(-c3ccccc3)cc2-c2ccnc(N3CCOCC3)c2)c1`, the growth was 93.9%.
With `c1cc(NCCc2ccncc2)nc(-n2cnc3ccccc32)c1`, the growth was 76.6%.
Regarding `CC/C=C\C[C@@H](O)C/C=C1/C(=O)C=C[C@H]1C/C=C\CCCC(=O)OC`, the growth is 8.9% (active).
Take `C=C(C)C1CCC2(C)OC2C1` (stereo not given): the growth is 98.8%.
Take `CC1=NN(c2ccc(S(=O)(=O)O)cc2)C(=O)C1N=Nc1ccc(-c2ccc(N=Nc3ccc(OS(=O)(=O)c4ccc(C)cc4)cc3)c(S(=O)(=O)O)c2)cc1` (stereo not given): the growth was 85.7%.
Regarding `O=C(CCc1nnc(-c2c(Cl)cccc2Cl)o1)c1nc2ccccc2[nH]1`, the growth is 83.7%.
On to `Cc1cccc(NC2=C(Cl)C(=O)c3nc(C)ccc3C2=O)c1`, for which the growth was -0.0359% (active).
For the compound `CNc1ccc(Nc2cccc(C)c2)c2c1C(=O)c1ccccc1C2=O`, the growth was 93.1%.
On to `CCc1ccccc1-n1c(N)c(C#N)c(-c2ccc(Cl)cc2)c(C#N)c1=O`, for which the growth is 110%.
As to `NCCCNc1nc2ccccc2c2c(=O)c3cc(OC(F)(F)F)ccc3sc12`, the growth was 85.7%.
Under `COc1nc2ccc(C)cc2cc1-c1nc2c(cnn2-c2ccccc2)c(=O)[nH]1` stands 92%; under `OC(COc1ccccc1Cl)CN1CCN(c2cccc(Cl)c2)CC1` (stereo not given), 96.5%; under `Nc1ccc(Sc2ccc([N+](=O)[O-])c3nonc23)cc1`, 96.5%.
Next, `Cc1ccc(C(=O)NN2C(=O)CSC2c2ccc(Cl)cc2)cn1` (stereo not given): 82.4%.
Under `N#C/C(=C\c1cccc2cnccc12)n1nnc2cccc(F)c21` stands 62.6%.
With `NCCCNc1nc2ccc(Cl)cc2c2c(=O)c3cc(F)ccc3sc12`, the growth was 91.9%.
Next, `COc1cccc(Cc2cc(-c3ccccc3)nn(CC(=O)c3ccccc3)c2=O)c1`: 60.7%; `COc1cc(C)c(Cc2cnc(N)nc2N)cc1OC`: 93.9%; `COc1cc(CCC[P+](c2ccccc2)(c2ccccc2)c2ccccc2)c(OC)c(OC)c1OC`: 88.8%.
`c1ccc(-c2nc3nonc3nc2-c2ccccc2)cc1`: the growth is 69.2%.
In the case of `S=C(c1cccs1)N1CCN(c2cccc(Cl)c2)CC1`, the growth is 92.7%.
In the case of `CCN(CC)CCNC(=O)c1cn2ncnc(Oc3ccc(NC(=O)Nc4ccc(Cl)c(C(F)(F)F)c4)cc3)c2c1C`, the growth was 6% (active).
For the compound `[O-][n+]1c2ccccc2[n+]([O-])c2c3ccccc3[nH]c21`, the growth was -0.987% (active).
